Assay [1] addresses Lysosomal acid glucosylceramidase (Homo sapiens) (UniProt P04062). Put plainly: Glucocerebrosidase-p2 (AID 348; in the data active = potency below about 10 µM; also: potency is read from the fitted curve at half-maximal effect). The settings on record: purified GBA, blue fluorogenic substrate, 40 min. The procedure, abridged: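 Compounds titrated from 0.6 nM upwards against 0.2 nM enzyme in pH 5.9 citric acid/KH2PO4, taurocholate, tween-20; blue fluorogenic substrate 80 uM, 40 min room temperature, stopped and read Ex 365/Em 440 for AC50.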

Assay [2] in a line: AP1 Signaling Pathway (AID 357). Also: % is scaled to controls: 0 for no effect and ±100 for the full control effect. As to conditions: ME-180 AP-1-bla reporter, EGF-induced, beta-lactamase ratio, 5 h; at 7.69 µM (top of the series) unless noted. A digest of the protocol:
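ME-180 cells with beta-lactamase reporter under AP-1 response element, stimulated with EC50 EGF; compounds tested in titration series, 5 h at 37 °C. CCF4 substrate added 2.5 h at room temperature; 460/530 nm emission ratio gave %activity and AC50.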

Assay [3] in a line: NFAT Signaling Pathway (AID 444).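 Also: carbachol stimulus at about its EC50 of 1 µM final; % is scaled to controls: 0 for no effect and ±100 for the full control effect.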 As to conditions: Jurkat NFAT-bla M1, carbachol, beta-lactamase ratio, 5 h; at 7.69 µM (top of the series) unless noted. The procedure, abridged: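 Jurkat cells carrying an NFAT-driven β-lactamase reporter and co-transfected muscarinic M1 receptor were treated with compound plus carbachol (1 uM final, an EC50 level) for 5 h at 37 °C. CCF4 loading followed for 1 h at RT; 460/530 nm ratio gave %activity.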

The nature of assay [4]: Stat Signaling Pathway (AID 446).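 Also: ME-180 cervical cancer cells given 40 pM IL-6 alongside compound; SIE-controlled beta-lactamase reporter measured as 460/530 nm FRET emission ratio; % is scaled to controls: 0 for no effect and ±100 for the full control effect.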 As to conditions: ME-180 SIE beta-lactamase reporter, IL-6 stimulated, 5 h; at 7.69 µM (top of the series) unless noted. A digest of the protocol: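 IL-6/STAT signaling read in ME-180 cells via an SIE beta-lactamase reporter. Stimulus was 40 pM IL-6 (its AC50) for 5 hrs, so both activation and inhibition register.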
Assay [5] addresses Glucocorticoid receptor (Homo sapiens) (UniProt P04150). Nature of the assay: GR-GFP Redistribution (AID 450;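 active = compounds whose dose series gives a full or clear partial fitted curve of increased nuclear translocation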; also: potency is read from the fitted curve at half-maximal effect). The settings on record: U2OS GR-GFP nuclear translocation, laser cytometry, 2 h.
The target is the same in assay [6]. Nature of the assay: GR-EFC Redistribution (AID 451; calls by dose curve; also: potency is read from the fitted curve at half-maximal effect). As to conditions: CHO-K1 GR-EFC translocation, beta-gal luminescence, 2 h. The procedure, abridged: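 CHO-K1 cells stably expressing nuclear-localized β-gal enzyme acceptor and GR fused C-terminally to the enzyme donor fragment; ligand-driven nuclear translocation restores β-gal by complementation. Compounds titrated up to 46 uM final, 2 h at 37 °C; luminescence read.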

For assay [7], the target named is Mitogen-activated protein kinase 10 (Mus musculus) (UniProt Q61831). Nature of the assay: JNK3 AlphaScreen Assay (AID 530).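 Also: kinase came from lysate of stimulated human HepG2 cells; signal reports phosphorylation of biotinylated GST-cJun 1-79 at Ser73 with 10 µM ATP; % is scaled to controls: 0 for no effect and ±100 for the full control effect.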 The settings on record: JNK3 lysate, c-Jun phosphorylation; series mostly up to 11.4 µM. A digest of the protocol: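 Inhibitors reduce antibody binding to phosphorylated biotin-cJun, lowering AlphaScreen luminescence. Lysates from HepG2 cells pre-activated by IL-1beta plus TNF-alpha supplied JNK3; compounds were titrated.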
(In Alpha technology, singlet oxygen from a donor bead excites a nearby acceptor bead.)

The target in assay [8] is 3',5'-cyclic-AMP phosphodiesterase 4B (Homo sapiens) (UniProt Q07343). Put plainly: qHTS Assay for Inhibitors of PDE-IV (AID 607; active = well fitted activation curve with a large enough effect in the main read-out, with a control signal flat, not every such curve was filed as active; also: % of control where 0% means no effect). As to conditions: HEK293 ACTOne CNG channel cells, membrane potential fluorescence; series mostly up to 22.9 µM. The procedure, abridged:
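Live HEK293 cells with a modified cyclic nucleotide-gated (CNG) channel report intracellular cAMP via membrane-potential dye fluorescence (ex 535/em 590 nm). Endogenous PDE-IV was targeted. Compounds were tested at up to 22.9 uM final; RO 20-1724 100 uM served as control.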
Background: In qHTS, concentration-response curves come from the screen itself.

Assay [9] is described as follows: qHTS Assay for Identification of Small Molecule Agonists for Hypoxia Response Element Signaling Pathway (AID 914; active = well fitted activation curve with a large enough effect in the signal ratio, with a control signal flat, not every such curve was filed as active; the % refers to the signal ratio; also: % of control where 0% means no effect). The settings on record: ME-180 (cervical carcinoma) HRE-bla reporter, beta-lactamase ratio, CoCl2, 17 h; activation: hits give high values. The procedure, abridged:
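In Opti-MEM containing 0.5% dialyzed FBS and 10 mM HEPES, ME-180 HRE-bla cells received a compound titration and EC50 CoCl2. They were incubated 17 hours, then CCF4-loaded 2.5 hours at room temperature before ratio reading.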

For assay [10], the target named is Cytochrome P450 2D6 (Homo sapiens) (UniProt P10635). Put plainly: qHTS Assay for Inhibitors and Substrates of Cytochrome P450 2D6 (AID 891; active = well fitted curve in the direction sought with a large enough effect; an effect the other way counts as inactive or inconclusive; also: potency is read from the fitted curve at half-maximal effect; nearly all actives have a fitted effect of over 60% in size). As to conditions: recombinant CYP2D6, luciferin-ME EGE luminescence; series mostly up to 11.4 µM. A digest of the protocol:
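Human CYP2D6 (5 nM) with 30 uM Luciferin-ME EGE (at Km) in 100 mM KPO4, compound preincubated 10 min, then NADPH regeneration system for 60 min at room temperature. Luciferin read by luminescence; normalized to 1.43 uM quinidine.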

Assay [11] in a line: Confirmation and Secondary Assay for Modulators of Hemoglobin Beta Chain Splicing at IVS2 654 locus (AID 910; active = well fitted curve in the direction sought with a large enough effect; an effect the other way counts as inactive or inconclusive;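 also: per-well total GFP intensity by laser scanning cytometry after 2-day treatment; % of control where 0% means no effect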). As to conditions: HeLa EGFP-654 splicing reporter, GFP fluorescence, 48 h; series mostly up to 38.3 µM. A digest of the protocol:
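HeLa cells stably carrying EGFP interrupted by mutant beta-globin IVS2-654 intron (CMV-driven) were treated with compound for 2 days at 37C; corrected splicing was scored as total peak GFP intensity per well (488 nm excitation, 500-520 nm emission).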

Assay [12] is described as follows: Confirmation and Secondary Assay for Modulators of Hemoglobin Beta Chain Splicing at IVS2 705 locus (AID 930; active = well fitted curve in the direction sought with a large enough effect; an effect the other way counts as inactive or inconclusive;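 also: HeLa cells stably expressing the EGFP-705 splicing reporter; GFP fluorescence per well restored by corrected splicing of the IVS2-705 intron in EGFP; % of control where 0% means no effect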). The settings on record: HeLa EGFP-705 splicing reporter, GFP fluorescence, 48 h; series mostly up to 38.3 µM. A digest of the protocol: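 Per-well GFP, captured at 1 x 8 µm resolution with 488 nm excitation, served as the read-out for HeLa EGFP-705 cells incubated 2 days with test compound versus DMSO.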

Assay [13] deals with Ubiquitin carboxyl-terminal hydrolase 1 (Homo sapiens) (UniProt O94782). Put plainly: Inhibitors of USP1/UAF1: Pilot qHTS (AID 504865; active = well fitted curve in the direction sought with a large enough effect; an effect the other way counts as inactive or inconclusive; also: nearly all actives have a fitted effect of over 35% in size; also: potency is read from the fitted curve at half-maximal effect). The settings on record: purified USP1/UAF1, Ub-rhodamine cleavage fluorescence; series mostly up to 114 µM. The procedure, abridged:
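1nM USP1/UAF1 + cpd, 15 min RT; start w/ Ub-Rho 150nM final; kinetic FL 480/540 nm, 6 reads q60 s. Buffer 50mM HEPES pH 7.8, 0.5mM EDTA, 1mM TCEP, 0.01% Tween-20, 0.1 mg/ml BSA.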

Assay [14] addresses Cytochrome P450 3A4 (Homo sapiens) (UniProt P08684). Nature of the assay: qHTS Assay for Activators of Cytochrome P450 3A4 (AID 885; active = well fitted curve in the direction sought with a large enough effect; an effect the other way counts as inactive or inconclusive; also: nearly all actives have a fitted effect of over 65% in size). The settings on record: recombinant CYP3A4, Luciferin-PPXE luminescence, 60 min; series mostly up to 11.4 µM. A digest of the protocol:
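Quantitative HTS format: compounds preincubated with 20nM human CYP3A4 and Luciferin-PPXE substrate at KM, reaction started by NADPH regeneration, stopped after 60 min, luciferase luminescence read 20 min later.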

Values without a mark were called inactive. Results filed as inconclusive are left out. Activity calls are given as the source filed them. Unless noted, calls follow the shape of the dose curve; as a rule, active = well fitted curve in either direction with a large enough effect (not every such curve was filed as active); inconclusive = small, poorly fitted or top-dose-only effect, or another doubt; inactive = flat fitted curve, though single readings scatter.

3',5'-cyclic-AMP phosphodiesterase 4B (Homo sapiens), sequence (Q07343 whole entry, looked up): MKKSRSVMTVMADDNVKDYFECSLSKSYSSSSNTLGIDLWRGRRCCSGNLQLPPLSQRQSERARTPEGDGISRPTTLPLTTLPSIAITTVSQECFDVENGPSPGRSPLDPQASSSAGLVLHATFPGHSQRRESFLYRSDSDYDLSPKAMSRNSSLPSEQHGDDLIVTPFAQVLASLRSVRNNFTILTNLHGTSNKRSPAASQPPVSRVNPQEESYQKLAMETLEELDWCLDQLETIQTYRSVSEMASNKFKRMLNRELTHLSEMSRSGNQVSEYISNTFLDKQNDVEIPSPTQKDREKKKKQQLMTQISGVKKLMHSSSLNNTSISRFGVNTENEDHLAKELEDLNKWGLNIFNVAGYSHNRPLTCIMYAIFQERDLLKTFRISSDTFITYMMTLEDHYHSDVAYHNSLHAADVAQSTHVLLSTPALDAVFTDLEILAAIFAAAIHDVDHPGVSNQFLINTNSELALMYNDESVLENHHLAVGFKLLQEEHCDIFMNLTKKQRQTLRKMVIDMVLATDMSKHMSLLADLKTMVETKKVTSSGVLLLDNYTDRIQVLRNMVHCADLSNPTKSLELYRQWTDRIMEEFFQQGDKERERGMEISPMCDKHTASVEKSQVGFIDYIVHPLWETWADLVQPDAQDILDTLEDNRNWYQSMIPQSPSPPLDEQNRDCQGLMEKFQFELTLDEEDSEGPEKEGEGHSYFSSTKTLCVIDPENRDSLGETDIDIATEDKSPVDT
Glucocorticoid receptor (Homo sapiens), sequence (P04150 whole entry, looked up, the tested form may be a part): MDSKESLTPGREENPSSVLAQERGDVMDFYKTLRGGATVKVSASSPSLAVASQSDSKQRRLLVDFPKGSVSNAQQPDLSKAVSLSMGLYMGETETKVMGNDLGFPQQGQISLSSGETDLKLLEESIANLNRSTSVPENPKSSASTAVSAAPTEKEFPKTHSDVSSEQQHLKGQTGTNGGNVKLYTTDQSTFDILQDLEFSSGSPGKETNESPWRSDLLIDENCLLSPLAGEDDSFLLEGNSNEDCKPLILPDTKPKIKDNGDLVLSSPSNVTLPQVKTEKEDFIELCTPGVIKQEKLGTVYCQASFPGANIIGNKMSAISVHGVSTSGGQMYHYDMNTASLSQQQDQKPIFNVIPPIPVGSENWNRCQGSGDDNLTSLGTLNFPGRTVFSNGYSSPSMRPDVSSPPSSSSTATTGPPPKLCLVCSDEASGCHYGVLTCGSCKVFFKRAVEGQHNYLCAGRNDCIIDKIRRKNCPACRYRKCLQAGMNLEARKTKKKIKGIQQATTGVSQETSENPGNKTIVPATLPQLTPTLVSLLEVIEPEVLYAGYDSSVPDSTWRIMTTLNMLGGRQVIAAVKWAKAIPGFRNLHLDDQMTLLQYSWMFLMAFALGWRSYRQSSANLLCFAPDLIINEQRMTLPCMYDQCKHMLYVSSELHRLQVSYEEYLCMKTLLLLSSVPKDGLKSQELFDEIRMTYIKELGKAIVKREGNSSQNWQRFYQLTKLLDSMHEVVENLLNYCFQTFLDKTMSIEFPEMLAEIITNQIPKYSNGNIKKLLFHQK
Lysosomal acid glucosylceramidase (Homo sapiens), sequence (P04062 whole entry, looked up): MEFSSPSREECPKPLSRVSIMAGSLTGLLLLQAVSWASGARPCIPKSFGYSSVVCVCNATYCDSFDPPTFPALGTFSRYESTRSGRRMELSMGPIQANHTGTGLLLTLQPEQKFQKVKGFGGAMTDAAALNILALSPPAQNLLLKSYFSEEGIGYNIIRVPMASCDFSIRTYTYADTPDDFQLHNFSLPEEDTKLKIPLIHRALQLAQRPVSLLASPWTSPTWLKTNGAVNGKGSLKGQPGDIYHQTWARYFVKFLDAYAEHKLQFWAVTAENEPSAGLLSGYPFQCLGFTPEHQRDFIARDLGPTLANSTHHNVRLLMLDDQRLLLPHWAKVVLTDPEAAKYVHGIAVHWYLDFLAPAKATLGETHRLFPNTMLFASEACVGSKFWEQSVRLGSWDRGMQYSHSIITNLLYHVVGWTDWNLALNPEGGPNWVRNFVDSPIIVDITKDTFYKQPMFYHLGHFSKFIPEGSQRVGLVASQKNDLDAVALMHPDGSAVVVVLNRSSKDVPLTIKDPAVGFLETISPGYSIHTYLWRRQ
Ubiquitin carboxyl-terminal hydrolase 1 (Homo sapiens), sequence (O94782 whole entry, looked up): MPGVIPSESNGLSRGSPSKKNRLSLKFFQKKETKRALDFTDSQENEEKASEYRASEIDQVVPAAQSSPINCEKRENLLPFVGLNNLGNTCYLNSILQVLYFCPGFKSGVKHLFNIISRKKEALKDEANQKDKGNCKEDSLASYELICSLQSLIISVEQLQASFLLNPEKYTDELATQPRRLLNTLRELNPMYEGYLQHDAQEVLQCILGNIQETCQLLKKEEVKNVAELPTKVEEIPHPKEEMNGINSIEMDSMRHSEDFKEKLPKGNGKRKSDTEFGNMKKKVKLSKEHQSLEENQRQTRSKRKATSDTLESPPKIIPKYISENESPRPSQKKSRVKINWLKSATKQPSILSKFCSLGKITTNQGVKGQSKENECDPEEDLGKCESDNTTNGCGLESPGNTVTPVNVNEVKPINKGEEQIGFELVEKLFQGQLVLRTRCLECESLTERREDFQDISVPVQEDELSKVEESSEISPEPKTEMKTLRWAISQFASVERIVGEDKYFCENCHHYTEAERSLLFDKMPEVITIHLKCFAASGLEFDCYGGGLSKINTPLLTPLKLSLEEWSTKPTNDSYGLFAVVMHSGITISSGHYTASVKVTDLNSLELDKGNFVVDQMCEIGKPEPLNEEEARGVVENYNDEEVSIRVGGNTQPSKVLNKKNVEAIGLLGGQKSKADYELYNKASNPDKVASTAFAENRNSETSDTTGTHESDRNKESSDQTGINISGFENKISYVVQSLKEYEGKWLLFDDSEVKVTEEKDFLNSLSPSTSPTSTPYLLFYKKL
Cytochrome P450 3A4 (Homo sapiens), sequence (P08684 whole entry, looked up): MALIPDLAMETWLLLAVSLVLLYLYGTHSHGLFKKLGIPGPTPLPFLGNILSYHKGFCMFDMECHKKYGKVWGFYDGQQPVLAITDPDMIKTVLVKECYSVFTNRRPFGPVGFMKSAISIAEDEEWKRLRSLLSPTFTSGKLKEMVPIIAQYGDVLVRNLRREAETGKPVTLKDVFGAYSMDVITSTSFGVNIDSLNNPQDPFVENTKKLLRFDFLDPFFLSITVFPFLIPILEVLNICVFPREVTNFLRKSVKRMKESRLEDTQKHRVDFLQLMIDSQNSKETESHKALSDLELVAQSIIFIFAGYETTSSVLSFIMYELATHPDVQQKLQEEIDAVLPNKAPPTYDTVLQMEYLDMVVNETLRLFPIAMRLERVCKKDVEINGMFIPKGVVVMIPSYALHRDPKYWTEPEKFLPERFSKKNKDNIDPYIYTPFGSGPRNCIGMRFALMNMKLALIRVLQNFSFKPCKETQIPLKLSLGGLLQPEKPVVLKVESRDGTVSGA
Cytochrome P450 2D6 (Homo sapiens), sequence (P10635 whole entry, looked up): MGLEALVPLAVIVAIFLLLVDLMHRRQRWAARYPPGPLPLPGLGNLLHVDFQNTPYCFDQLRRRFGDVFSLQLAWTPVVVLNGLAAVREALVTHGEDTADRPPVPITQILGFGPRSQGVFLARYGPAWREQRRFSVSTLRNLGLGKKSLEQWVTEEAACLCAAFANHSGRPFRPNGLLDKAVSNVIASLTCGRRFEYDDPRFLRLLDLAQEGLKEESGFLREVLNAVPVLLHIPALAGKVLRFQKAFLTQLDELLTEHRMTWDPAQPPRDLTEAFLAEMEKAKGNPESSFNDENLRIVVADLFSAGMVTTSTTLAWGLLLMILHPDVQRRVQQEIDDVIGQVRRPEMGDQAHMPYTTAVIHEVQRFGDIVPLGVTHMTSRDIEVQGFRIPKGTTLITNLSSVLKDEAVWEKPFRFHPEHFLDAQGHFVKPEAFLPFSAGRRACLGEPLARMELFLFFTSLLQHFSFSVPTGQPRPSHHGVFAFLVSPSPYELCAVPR

Consider `NCCC1([N+](=O)[O-])CCNCC1`, for which the Potency in assay [1] was over 11.4 µM; in [5] it was over 46 µM; in [6], over 9.22 µM. Also, the activity change, negative = inhibition is 2% in assay [2] and 12.9% in assay [3]. Besides, the activity, negative = inhibition in assay [4] was -18.7%. Besides, the Potency entry in [7] and in assay [8] was “inactive” in each case. Moreover, the activation in [9] is 13.3%.
On to `O=C(O)CC(CC(=O)O)C(=O)O`, for which the Potency in assay [1] is over 11.4 µM; in assay [5], over 46 µM. The activity change, negative = inhibition in [2] was -1.11%; in assay [3], 8.83%. In [4], the activity, negative = inhibition was 7.1%. Further, the Potency entry in [7] and in [8] was “inactive” each time.
As for `CN1CCC[C@@H]1c1cccnc1.O=C(O)c1ccccc1O.O=C([OH2+])c1ccccc1O.O=C([OH2+])c1ccccc1O.O=C([OH2+])c1ccccc1O.[Mn]`, in assay [1], the Potency is over 11.4 µM. The activity change, negative = inhibition in assay [2] was 13.3%; in [3] it was -2.84%. For the same compound, in assay [4], the activity, negative = inhibition is -11.4%. The Potency entry in assay [7] and in assay [8] was “inactive” throughout.
Turning to `O=S(=O)(O)c1ccc2c(N=Nc3c(O)ccc4ccccc34)cccc2c1`, the Potency was over 11.4 µM in assay [1], over 46 µM in assay [5] and over 9.22 µM in [6]. The activity change, negative = inhibition in [2] was -13.3%; in [3], -11.8%. Also, in assay [4], the activity, negative = inhibition is -5.48%. The Potency result in assay [8] was “inactive”.
Regarding `Cc1noc(C)c1C(=O)N1CCC2(CC1)CN(c1cccc(-c3ccccc3)c1)C2`, the Potency in assay [1] was over 11.4 µM; in assay [6], over 46 µM. Moreover, the activity change, negative = inhibition in assay [2] was -13.8%; in [3] it was 5.64%. Moreover, the activity, negative = inhibition in [4] was -11.6%. The Potency entry in [7] and in assay [8] was “inactive” in each case.
With `COc1ccc(C(=O)N2CCC3(CC2)CN(c2ccccc2)C3)cc1`, the values for the Potency in assay [1] and in assay [6] were over 11.4 µM and over 46 µM, respectively. The results for the activity change, negative = inhibition in assay [2] and in assay [3] were -16.2% and 5.84%, respectively. Besides, in assay [4], the activity, negative = inhibition is -21.3%. The Potency result in [7] and in assay [8] was “inactive” each time.
Regarding `c1ccc(CCN2CCN=C2Cc2ccccc2)cc1`, the Potency was over 11.4 µM in [1], over 46 µM in assay [5], over 9.22 µM in [6] and 0.126 µM (active) in [10]. For the same compound, the activity change, negative = inhibition in [2] is 6.53%; in assay [3], -21.9%. For the same compound, in assay [4], the activity, negative = inhibition is 14.6%. In addition, in assay [7], the Potency entry is “inactive”.
Consider `OC[C@H](CCc1c[nH]c2ccccc12)c1c[nH]c2ccccc12`, for which the Potency in [1] is over 11.4 µM; in [5], over 46 µM; in assay [6] it was over 9.22 µM. Also, the activity change, negative = inhibition in [2] is -11.6%; in [3], 29.4%. The activity, negative = inhibition in assay [4] was -1.35%. Further, the Potency result in [7] and in [8] was “inactive” in each case. Further, the activation in [9] is -29.3%.
`O=S(=O)(O)c1ccc(NN(c2c(O)ccc3ccccc23)S(=O)(=O)O)cc1`: the Potency in [1] is over 11.4 µM; in [5], over 46 µM; in assay [6], over 9.22 µM. Besides, the activity change, negative = inhibition is 8.88% in assay [2] and -1.45% in [3]. In addition, the activity, negative = inhibition in [4] was -0.169%. In assay [8], the Potency result was “inactive”.
With `COc1ccc(CNc2nc(-c3ccccc3OC)nc3ccccc23)c(OC)c1`, the Potency in [1] was over 11.4 µM; in [5], over 46 µM; in assay [6] it was over 46 µM; in [13], 20 µM (active). Besides, in [2], the activity change, negative = inhibition was -13.6%. Moreover, the activity, negative = inhibition in assay [4] was 16.1%. Further, the Potency entry in [7] and in [8] was “inactive” in each case. For the same compound, the outcome in assay [11] and in assay [12] was inactive.
For `O=C(O)CN(CCN(CC(=O)O)CC(=O)O)CC(=O)O.[Cu]`, the Potency in [1] was over 11.4 µM. Besides, the activity change, negative = inhibition in assay [2] is -4.33%; in [3], 0.389%. In addition, the activity, negative = inhibition in [4] is 6.67%. The Potency entry in [7] and in [8] was “inactive” in each case.
For the compound `Cc1nn(-c2ccc(S(=O)(=O)O)cc2)c(O)c1N=Nc1ccc(-c2ccc(N=Nc3ccc4c(S(=O)(=O)O)cc(S(=O)(=O)O)c(N)c4c3O)c(O)c2)cc1O.[Cu].[Cu]`, the Potency in [1] was over 11.4 µM; in assay [5], over 46 µM; in assay [6] it was over 9.22 µM. Further, the activity change, negative = inhibition is 8.16% in assay [2] and 6.08% in [3]. Also, the Potency entry in assay [7] and in assay [8] was “inactive” each time.
On to `NC(=O)NCCS[C@H]1CCCC[C@@H]1O`, for which the Potency in assay [1] is over 11.4 µM; in [5] it was over 46 µM; in assay [6], over 9.22 µM. The values for the activity change, negative = inhibition in [2] and in assay [3] were 3.84% and 3.5%, respectively. Further, the Potency result in assay [7] and in assay [8] was “inactive” each time.
Take `O=C1C2=C(Nc3cc([N+](=O)[O-])ccc3N2)O[C@@H]1c1ccc([C@H]2OC3=C(Nc4ccc([N+](=O)[O-])cc4N3)C2=O)cc1`: the Potency is over 11.4 µM in assay [1], over 46 µM in assay [5] and over 9.22 µM in [6]. The activity change, negative = inhibition in assay [2] is -12.2%; in [3], 4.88%. For the same compound, the Potency entry in assay [7], in [8] and in assay [14] was “inactive” each time.
Turning to `COc1ccc(-c2nc3cnc(N4CCNCC4)nc3n(Cc3cccc(OC)c3)c2=O)cc1`, the Potency in assay [1] was over 11.4 µM; in [5], over 9.22 µM; in [6], over 46 µM. The activity change, negative = inhibition was 109% [activator] (active) in assay [2] and 101% [activator] (active) in assay [3]. Also, the Potency result in assay [8] and in [14] was “inactive” in each case.
With `COc1ccccc1-c1nc(NCCc2cnc[nH]2)c2ccccc2n1`, the Potency is over 11.4 µM in assay [1], over 46 µM in [5] and over 46 µM in assay [6]. For the same compound, the activity change, negative = inhibition in assay [2] was 17.1%. Further, the activity, negative = inhibition in [4] was 22.8%. Besides, the Potency result in assay [7], in assay [8] and in assay [13] was “inactive” throughout.
